From PubChem BioAssay (NCI)
Where “and” joins values, the source holds several entries; their conditions need not be identical. Equal entries are not always repeated. The panel holds about 83,000 compounds, 20% with a hit somewhere; the sample as a whole holds those more often.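 The endpoint reported here, percent growth, reads 100 for growth as untreated, 0 for no net growth and -100 for all cells dead.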 Calls of active or inactive are those of the source. The calls were made as follows: active = growth percent below 10; inactive = the rest.

Experiments:
Test in all cases: NCI-60 one-dose screen, 48 h (100 = growth as untreated, 0 = no growth, -100 = all killed)
Details in all cases: 10 µM unless noted
MOLT-4 leukemia = tested on: MOLT-4 leukemia
SR leukemia = tested on: SR leukemia
RPMI-8226 leukemia = tested on: RPMI-8226 leukemia
OVCAR-8 ovarian = tested on: OVCAR-8 ovarian
OVCAR-5 ovarian = tested on: OVCAR-5 ovarian
OVCAR-4 ovarian = tested on: OVCAR-4 ovarian
SK-OV-3 ovarian = tested on: SK-OV-3 ovarian
IGROV1 ovarian = tested on: IGROV1 ovarian
OVCAR-3 ovarian = tested on: OVCAR-3 ovarian
HS 578T breast = tested on: HS 578T breast
NCI/ADR-RES ovarian = tested on: NCI/ADR-RES ovarian
T-47D breast = tested on: T-47D breast
BT-549 breast = tested on: BT-549 breast
MDA-MB-435 melanoma = tested on: MDA-MB-435 melanoma
SW-620 colon = tested on: SW-620 colon
MCF7 breast = tested on: MCF7 breast
HCT-116 colon = tested on: HCT-116 colon
HCC-2998 colon = tested on: HCC-2998 colon
KM12 colon = tested on: KM12 colon

Measured: growth

COC(=O)C12C3C4C1C1C2C3C41NC(=O)c1csc([C@@H](C[C@H](C(C)C)N(C)C(=O)[C@@H](NC(=O)[C@H]2CCCCN2C)C2CC2)OC(C)=O)n1 (stereo not given in full)
active: SK-OV-3 ovarian 7.71% | OVCAR-3 ovarian -4.31% | BT-549 breast -17.2% | MDA-MB-435 melanoma -29.7% | HCT-116 colon 2.94% | KM12 colon 5.25%
inactive: MOLT-4 leukemia 19.2% | SR leukemia 19.1% | RPMI-8226 leukemia 21.7% | OVCAR-8 ovarian 18.9% | OVCAR-5 ovarian 31.6% | OVCAR-4 ovarian 49.9% | IGROV1 ovarian 32.7% | HS 578T breast 28.1% | NCI/ADR-RES ovarian 40.7% | T-47D breast 61.4% | SW-620 colon 26.1% | MCF7 breast 18.8% | HCC-2998 colon 28.4%

C[C@]12C[C@H](c3ccoc3)OC(=O)[C@H]1CC[C@@]1(C)[C@@H]2[C@H]2C=C[C@]1(O)C(=O)O2
inactive: MOLT-4 leukemia 96% | SR leukemia 100% | RPMI-8226 leukemia 95.4% | OVCAR-8 ovarian 95.3% | OVCAR-5 ovarian 104% | OVCAR-4 ovarian 93.7% | SK-OV-3 ovarian 95.7% | IGROV1 ovarian 96% | OVCAR-3 ovarian 102% | HS 578T breast 107% | NCI/ADR-RES ovarian 106% | T-47D breast 103% | BT-549 breast 86.5% | MDA-MB-435 melanoma 98.1% | SW-620 colon 109% | MCF7 breast 92.7% | HCT-116 colon 76.6% | HCC-2998 colon 103% | KM12 colon 104%

CC[C@H](C)[C@H](NC(=O)[C@H]1CCCCN1C)C(=O)N(C)[C@H](C(=O)NC12CC(C(=O)N[C@@H](Cc3ccccc3)C[C@H](C)C(=O)OC)(C1)C2)C(C)C
inactive: MOLT-4 leukemia 104% | SR leukemia 114% | RPMI-8226 leukemia 108% | OVCAR-8 ovarian 96.8% | OVCAR-5 ovarian 98.4% | OVCAR-4 ovarian 90.8% | SK-OV-3 ovarian 104% | IGROV1 ovarian 105% | OVCAR-3 ovarian 101% | HS 578T breast 118% | NCI/ADR-RES ovarian 103% | T-47D breast 85.7% | BT-549 breast 101% | MDA-MB-435 melanoma 108% | SW-620 colon 107% | MCF7 breast 96.4% | HCT-116 colon 99.5% | HCC-2998 colon 109% | KM12 colon 104%

CSc1cc(/C=C(\C)[C@@H]2C[C@@H]3O[C@]3(C)CCC[C@H](C)[C@H](O)[C@@H](C)C(=O)C(C)(C)[C@@H](O)CC(=O)O2)n(CCNC(=O)OC(C)(C)C)n1
inactive: MOLT-4 leukemia 42.7% | SR leukemia 37.7% | RPMI-8226 leukemia 29.7% | OVCAR-8 ovarian 55.5% | OVCAR-5 ovarian 59.8% | OVCAR-4 ovarian 82.4% | SK-OV-3 ovarian 79.9% | IGROV1 ovarian 54.4% | OVCAR-3 ovarian 28.8% | HS 578T breast 75.5% | NCI/ADR-RES ovarian 40.4% | T-47D breast 66.2% | BT-549 breast 71.4% | SW-620 colon 31.3% | MCF7 breast 33.3% | HCT-116 colon 26.7% | HCC-2998 colon 54.7% | KM12 colon 23.1%
active: MDA-MB-435 melanoma -19.8%

C[C@@H]1C/C=C\C(=O)O[C@H](/C=C/C#C/C=C/C(C)(C)[C@@H](O)c2cccc(O)c2Br)[C@@H](C)/C=C/[C@H](C)C[C@H](OC(N)=O)C1
active: SR leukemia 5.45%
inactive: MOLT-4 leukemia 19.7% | RPMI-8226 leukemia 11.3% | OVCAR-8 ovarian 20.3% | OVCAR-5 ovarian 46.8% | OVCAR-4 ovarian 50.3% | SK-OV-3 ovarian 55.9% | IGROV1 ovarian 48.6% | OVCAR-3 ovarian 41.5% | HS 578T breast 54.8% | NCI/ADR-RES ovarian 33.5% | T-47D breast 12.6% | BT-549 breast 43.8% | MDA-MB-435 melanoma 19.2% | SW-620 colon 30.4% | MCF7 breast 18.6% | HCT-116 colon 14.2% | HCC-2998 colon 28.2% | KM12 colon 40.3%

CCCCCCCCCCCCCCCC[n+]1ccccc1
inactive: NCI/ADR-RES ovarian 41.7% and 69.3%
active: MOLT-4 leukemia -61.5% and -64.2% | SR leukemia -32.3% and -40.4% | RPMI-8226 leukemia -67.1% and -42.5% | OVCAR-8 ovarian -72.2% and -41.8% | OVCAR-5 ovarian -45.6% and -15% | OVCAR-4 ovarian -5.49% and -2.49% | SK-OV-3 ovarian -43% and -22.4% | IGROV1 ovarian -73% and -60.1% | OVCAR-3 ovarian -70.9% and -51% | HS 578T breast -26.3% and -12.5% | T-47D breast 3.84% and -0.991% | BT-549 breast -50.8% and -73.3% | MDA-MB-435 melanoma -82.2% and -80.6% | SW-620 colon -84.8% and -29.2% | MCF7 breast -21.9% and -2.32% | HCT-116 colon -65% and -95.5% | HCC-2998 colon -80.8% and -60.6% | KM12 colon -96.2% and -81.6%

CCC1(NC(=O)c2cc(F)c(F)c(F)c2F)C(=O)NC(=O)N(C(C)C)C1=O (stereo not given)
inactive: MOLT-4 leukemia 55% | RPMI-8226 leukemia 107% | OVCAR-8 ovarian 79.4% | OVCAR-5 ovarian 109% | OVCAR-4 ovarian 84.6% | SK-OV-3 ovarian 150% | OVCAR-3 ovarian 138% | HS 578T breast 28.3% | NCI/ADR-RES ovarian 105% | T-47D breast 214% | BT-549 breast 72.9% | MDA-MB-435 melanoma 59.8% | SW-620 colon 62.7% | MCF7 breast 96.4% | HCT-116 colon 99% | KM12 colon 139%
active: SR leukemia -18.6% | IGROV1 ovarian -56.8% | HCC-2998 colon -55.8%

N[C@@H](CCC(=O)CCl)C(=O)O
inactive: MOLT-4 leukemia 99.9% [20 µM] | SR leukemia 71.3% [20 µM] | RPMI-8226 leukemia 111% [20 µM] | OVCAR-8 ovarian 108% [20 µM] | OVCAR-5 ovarian 98% [20 µM] | OVCAR-4 ovarian 112% [20 µM] | SK-OV-3 ovarian 108% [20 µM] | IGROV1 ovarian 99.5% [20 µM] | OVCAR-3 ovarian 110% [20 µM] | HS 578T breast 109% [20 µM] | NCI/ADR-RES ovarian 104% [20 µM] | T-47D breast 93% [20 µM] | BT-549 breast 108% [20 µM] | MDA-MB-435 melanoma 103% [20 µM] | SW-620 colon 97.9% [20 µM] | MCF7 breast 87.9% [20 µM] | HCT-116 colon 104% [20 µM] | HCC-2998 colon 111% [20 µM] | KM12 colon 100% [20 µM]

OCCN=Cc1c[nH]c2ccccc12
inactive: MOLT-4 leukemia 101% | SR leukemia 95.4% | RPMI-8226 leukemia 120% | OVCAR-8 ovarian 100% | OVCAR-5 ovarian 91% | OVCAR-4 ovarian 94% | SK-OV-3 ovarian 98.6% | IGROV1 ovarian 104% | OVCAR-3 ovarian 97.7% | HS 578T breast 97.5% | NCI/ADR-RES ovarian 100% | T-47D breast 94.5% | BT-549 breast 107% | MDA-MB-435 melanoma 103% | SW-620 colon 93.3% | MCF7 breast 93% | HCT-116 colon 96.7% | HCC-2998 colon 107% | KM12 colon 102%

C/C(=C(\c1ccc(OCCN2CCOCC2)cc1)c1ccc(OC(=O)Cc2ccccc2)cc1)c1ccc(Cl)cc1
inactive: MOLT-4 leukemia 56.3% | SR leukemia 114% | RPMI-8226 leukemia 57.6% | OVCAR-8 ovarian 97.7% | OVCAR-5 ovarian 95.2% | OVCAR-4 ovarian 98.5% | SK-OV-3 ovarian 110% | IGROV1 ovarian 106% | OVCAR-3 ovarian 95.8% | HS 578T breast 104% | NCI/ADR-RES ovarian 95.8% | T-47D breast 78% | BT-549 breast 91.1% | MDA-MB-435 melanoma 91.4% | SW-620 colon 98.6% | MCF7 breast 83.5% | HCT-116 colon 75.7% | HCC-2998 colon 88.4% | KM12 colon 99.3%

O=C(O)c1ccc(=O)[nH]c1
-49% (active) and 101% (inactive): HCC-2998 colon
inactive: MOLT-4 leukemia 119% and 99.2% | SR leukemia 87.7% and 105% | RPMI-8226 leukemia 103% and 96.5% | OVCAR-8 ovarian 101% and 103% | OVCAR-5 ovarian 90.3% and 106% | OVCAR-4 ovarian 111% and 106% | SK-OV-3 ovarian 98.9% and 93% | IGROV1 ovarian 109% | OVCAR-3 ovarian 113% and 108% | HS 578T breast 98.5% and 102% | NCI/ADR-RES ovarian 88.9% and 102% | T-47D breast 88.8% and 89.6% | BT-549 breast 89.7% | MDA-MB-435 melanoma 106% and 103% | SW-620 colon 105% and 107% | MCF7 breast 126% and 93.4% | HCT-116 colon 103% and 93.7% | KM12 colon 103% and 105%

COc1ccc2c(c1)c(-c1nc(-c3c[nH]c4ncccc34)cs1)cn2CCCCN1CCOCC1
active: MOLT-4 leukemia -21% | SR leukemia -17.5% | RPMI-8226 leukemia -5.6% | MDA-MB-435 melanoma -59% | SW-620 colon -63%
inactive: OVCAR-8 ovarian 55.6% | OVCAR-5 ovarian 58.3% | OVCAR-4 ovarian 50.8% | SK-OV-3 ovarian 78.2% | IGROV1 ovarian 36.1% | OVCAR-3 ovarian 58.3% | HS 578T breast 44.8% | NCI/ADR-RES ovarian 63.3% | T-47D breast 48% | BT-549 breast 84.2% | MCF7 breast 18.1% | HCT-116 colon 32.5% | HCC-2998 colon 26.7% | KM12 colon 16.4%

CC[C@H](C)[C@H]1O[C@]2(C=C[C@@H]1C)C[C@@H]1C[C@@H](C/C=C(\C)[C@@H](O[C@H]3C[C@H](OC)[C@@H](O[C@H]4C[C@H](OC)[C@@H](NC)[C@H](C)O4)[C@H](C)O3)[C@@H](C)/C=C/C=C3\CO[C@@H]4[C@H](O)C(C)=C[C@@H](C(=O)O1)[C@]34O)O2
active: MOLT-4 leukemia -42.3% | SR leukemia -32.4% | RPMI-8226 leukemia -30.7% | OVCAR-5 ovarian -34.5% | OVCAR-4 ovarian -1.85% | SK-OV-3 ovarian -36.6% | IGROV1 ovarian -31.9% | OVCAR-3 ovarian -68.8% | HS 578T breast -42.9% | NCI/ADR-RES ovarian 0.588% | T-47D breast -27.6% | BT-549 breast 3.48% | MDA-MB-435 melanoma -83.4% | SW-620 colon -68.1% | MCF7 breast -85% | HCT-116 colon -79% | HCC-2998 colon -83.9% | KM12 colon -70.6%
inactive: OVCAR-8 ovarian 10.7%

C#Cc1cccc(Nc2nc(Cl)nc3cc(NC(=O)CF)ccc23)c1
active: MDA-MB-435 melanoma -19.1%
inactive: MOLT-4 leukemia 80% | SR leukemia 22.1% | RPMI-8226 leukemia 103% | OVCAR-8 ovarian 88.2% | OVCAR-5 ovarian 78.7% | OVCAR-4 ovarian 108% | SK-OV-3 ovarian 81.5% | IGROV1 ovarian 75.4% | OVCAR-3 ovarian 53.5% | HS 578T breast 84.3% | NCI/ADR-RES ovarian 53.9% | T-47D breast 79.5% | SW-620 colon 35.4% | MCF7 breast 48.2% | HCT-116 colon 42.4% | HCC-2998 colon 78.2% | KM12 colon 40.1%
